# From publication PMC8384837, “Expanding the binding specificity for RNA recognition by a PUF domain”
# Columns and labels:
# Assay in all cases: yeast three-hybrid, YBZ-1, SC-Leu-His + 0.5 mM 3-AT, 4 days
# Conditions in all cases: tags: N-Gal4 AD-HA kept; label: inside an RPR1-promoter hybrid RNA with tandem MS2 sites; ssRNA
# [1] = target: PUM1 PUF domain R3-TAQ (Homo sapiens, UniProt Q14671 828-1176, C935T;R936A)
# Outline: (§1)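 The interaction score is the log change in variant frequency from input to selection. Scores were computed in log2 with a pseudocount of 1 for absent variants, using Illumina sequencing of PCR-amplified repeat regions. The input came from four days on SC-Leu and the selection from four days on SC-Leu-His + 0.5 mM 3-AT. The cells were strain YBZ-1 (LexA–MS2 coat fusion, HIS3 reporter) co-expressing Pumilio-1 PUF domain libraries and matching RNA elements from a centromeric plasmid.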
# [2] = target: PUM1 PUF domain R3-DYE (Homo sapiens, UniProt Q14671 828-1176, C935D;R936Y;Q939E)
# Outline: as §1
# [3] = target: PUM1 PUF domain R4-MPV (Homo sapiens, UniProt Q14671 828-1176, N971M;H972P;Q975V)
# Outline: as §1
# [4] = target: PUM1 PUF domain R3-PFL (Homo sapiens, UniProt Q14671 828-1176, C935P;R936F;Q939L)
# Outline: as §1
# [5] = target: PUM1 PUF domain R2-EWE (Homo sapiens, UniProt Q14671 828-1176, N899E;Y900W;Q903E)
# Outline: as §1
# [6] = target: PUM1 PUF domain R1-RTW (Homo sapiens, UniProt Q14671 828-1176, S863R;R864T;Q867W)
# Outline: as §1
# [7] = target: PUM1 PUF domain R5-KAG (Homo sapiens, UniProt Q14671 828-1176, C1007K;R1008A;Q1011G)
# Outline: as §1
sequence,measurement,setting,value
GGCUAGAACUAGUGGAUCCCCCGGCGCCCGGCGGCUCGAGCCCGGGUAAGUGUAAAUAGUCUGCAUGCCGCCGGGCGCCAUGCCUGCAGGUCGACUCUAGAAAACAUG,binding signal,[1],4.25 log2 enrichment (interaction score)
same,binding signal,[2],3.76 log2 enrichment (interaction score)
same,binding signal,[3],2.14 log2 enrichment (interaction score)
same,binding signal,[4],3.64 log2 enrichment (interaction score)
GGCUAGAACUAGUGGAUCCCCCGGCGCCCGGCGGCUCGAGCCCGGGUAAGUGUAAAGAGUCUGCAUGCCGCCGGGCGCCAUGCCUGCAGGUCGACUCUAGAAAACAUG,binding signal,[5],3.45 log2 enrichment (interaction score)
GGCUAGAACUAGUGGAUCCCCCGGCGCCCGGCGGCUCGAGCCCGGGUAAGUGUAAAUUGUCUGCAUGCCGCCGGGCGCCAUGCCUGCAGGUCGACUCUAGAAAACAUG,binding signal,[6],3 log2 enrichment (interaction score)
GGCUAGAACUAGUGGAUCCCCCGGCGCCCGGCGGCUCGAGCCCGGGUAAGUGUAUAUAGUCUGCAUGCCGCCGGGCGCCAUGCCUGCAGGUCGACUCUAGAAAACAUG,binding signal,[3],3.02 log2 enrichment (interaction score)
GGCUAGAACUAGUGGAUCCCCCGGCGCCCGGCGGCUCGAGCCCGGGUAAGUGUAAUUAGUCUGCAUGCCGCCGGGCGCCAUGCCUGCAGGUCGACUCUAGAAAACAUG,binding signal,[4],4.55 log2 enrichment (interaction score)
GGCUAGAACUAGUGGAUCCCCCGGCGCCCGGCGGCUCGAGCCCGGGUAAGUGUCAAUAGUCUGCAUGCCGCCGGGCGCCAUGCCUGCAGGUCGACUCUAGAAAACAUG,binding signal,[7],2.58 log2 enrichment (interaction score)
